Key:
Experiment in all cases: DAPPL (digital affinity profiling via proximity ligation, sequencing); 10 mM Tris-HCl pH 7.5, 50 mM NaCl, 1 mM DTT, 4% glycerol, room temperature, 30 min; GST-TFs on glutathione beads, 16-mer random dsDNA library, 0.1% formaldehyde crosslink after washing; high values mean tight binding
[1] = molecular target: T1, FEV (Homo sapiens, UniProt Q99581 1-238); conditions: protein: recombinant; tags: N-terminal GST; dsDNA, one strand shown
T1 sequence: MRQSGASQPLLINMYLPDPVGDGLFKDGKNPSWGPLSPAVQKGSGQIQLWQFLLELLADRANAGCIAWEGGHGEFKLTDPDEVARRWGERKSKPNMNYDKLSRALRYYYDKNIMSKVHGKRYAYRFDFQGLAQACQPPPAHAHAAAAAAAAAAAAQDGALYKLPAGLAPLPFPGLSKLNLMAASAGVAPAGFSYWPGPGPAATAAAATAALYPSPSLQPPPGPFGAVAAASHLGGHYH
Outline: (§1)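 Human transcription factors carrying a GST fusion were produced in yeast, bound to glutathione beads, tagged with DNA barcodes and pooled together with a tag-only sample. Each pool was held with 200 nmole of a random double-stranded 16-mer DNA library in Tris/NaCl/DTT/glycerol buffer for 30 min at room temperature, then washed, crosslinked in 0.1% formaldehyde, proximity-ligated with BsaI/T4 ligase (1 h, 37 °C), PCR-amplified and sequenced on an Illumina NextSeq500. Binding signal is the read frequency of each hexamer for a given factor divided by its frequency in the tag-only sample.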

[2] = molecular target: ETV5 (Homo sapiens, UniProt P41161 1-510); conditions: protein: recombinant; tags: N-terminal GST; dsDNA, one strand shown
Outline: as §1

[3] = molecular target: HSF1 (Homo sapiens, UniProt Q00613 1-529); conditions: protein: recombinant; tags: N-terminal GST; chain copies: 3; dsDNA, one strand shown
Outline: as §1

[4] = molecular target: T2, SPIC (Homo sapiens, UniProt Q8N5J4 1-248); conditions: protein: recombinant; tags: N-terminal GST; dsDNA, one strand shown
T2 sequence: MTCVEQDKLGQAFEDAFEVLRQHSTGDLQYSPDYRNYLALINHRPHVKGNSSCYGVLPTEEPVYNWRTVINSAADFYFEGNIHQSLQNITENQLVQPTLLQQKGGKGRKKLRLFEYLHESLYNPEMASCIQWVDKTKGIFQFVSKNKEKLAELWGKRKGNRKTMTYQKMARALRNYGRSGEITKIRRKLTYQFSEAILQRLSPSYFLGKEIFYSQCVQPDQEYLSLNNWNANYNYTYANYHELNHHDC
Outline: as §1

[5] = molecular target: ELF4 (Homo sapiens, UniProt Q99607 1-663); conditions: protein: recombinant; tags: N-terminal GST; dsDNA, one strand shown
Outline: as §1

[6] = molecular target: T3, ELK4 (Homo sapiens, UniProt P28324-2 1-405); conditions: protein: recombinant; tags: N-terminal GST; dsDNA, one strand shown
T3 sequence: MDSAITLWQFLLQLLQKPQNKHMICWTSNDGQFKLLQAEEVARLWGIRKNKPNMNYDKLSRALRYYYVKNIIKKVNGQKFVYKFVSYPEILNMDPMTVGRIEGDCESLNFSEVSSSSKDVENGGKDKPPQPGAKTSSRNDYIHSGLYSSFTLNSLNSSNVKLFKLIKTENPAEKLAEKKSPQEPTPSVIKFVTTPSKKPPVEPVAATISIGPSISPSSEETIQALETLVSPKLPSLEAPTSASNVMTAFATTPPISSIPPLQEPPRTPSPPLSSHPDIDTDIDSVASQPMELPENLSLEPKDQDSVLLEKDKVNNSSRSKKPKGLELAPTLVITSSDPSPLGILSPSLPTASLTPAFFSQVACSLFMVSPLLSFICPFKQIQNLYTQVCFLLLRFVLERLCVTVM
Outline: as §1

[7] = molecular target: T4, ETV2 (Homo sapiens, UniProt O00321 1-342); conditions: protein: recombinant; tags: N-terminal GST; dsDNA, one strand shown
T4 sequence: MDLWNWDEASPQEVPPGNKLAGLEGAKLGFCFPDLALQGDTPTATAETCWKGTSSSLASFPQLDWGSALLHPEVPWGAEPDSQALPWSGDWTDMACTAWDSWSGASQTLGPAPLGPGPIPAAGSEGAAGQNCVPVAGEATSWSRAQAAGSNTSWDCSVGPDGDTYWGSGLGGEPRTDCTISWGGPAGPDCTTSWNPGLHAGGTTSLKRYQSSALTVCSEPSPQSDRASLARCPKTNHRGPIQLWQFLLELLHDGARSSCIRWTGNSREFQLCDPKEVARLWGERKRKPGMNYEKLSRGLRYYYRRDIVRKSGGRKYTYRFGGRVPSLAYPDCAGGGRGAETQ
Outline: as §1

[8] = molecular target: T5, ELF3 (Homo sapiens, UniProt P78545 1-371); conditions: protein: recombinant; tags: N-terminal GST; dsDNA, one strand shown
T5 sequence: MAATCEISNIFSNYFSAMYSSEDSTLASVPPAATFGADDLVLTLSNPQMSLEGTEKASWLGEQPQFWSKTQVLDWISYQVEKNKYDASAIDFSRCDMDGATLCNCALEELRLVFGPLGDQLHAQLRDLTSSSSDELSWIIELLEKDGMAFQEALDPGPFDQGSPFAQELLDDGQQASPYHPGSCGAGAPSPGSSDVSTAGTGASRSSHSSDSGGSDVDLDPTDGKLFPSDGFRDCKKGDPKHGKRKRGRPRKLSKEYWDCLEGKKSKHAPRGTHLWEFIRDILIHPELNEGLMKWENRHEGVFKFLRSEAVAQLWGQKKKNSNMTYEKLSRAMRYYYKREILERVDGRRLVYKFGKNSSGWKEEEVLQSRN
Outline: as §1

[9] = molecular target: CRX (Homo sapiens, UniProt O43186 1-299); conditions: protein: recombinant; tags: N-terminal GST; dsDNA, one strand shown
Outline: as §1

[10] = molecular target: ETV1 (Homo sapiens, UniProt P50549 1-477); conditions: protein: recombinant; tags: N-terminal GST; dsDNA, one strand shown
Outline: as §1

Sequence of CRX (O43186 whole entry): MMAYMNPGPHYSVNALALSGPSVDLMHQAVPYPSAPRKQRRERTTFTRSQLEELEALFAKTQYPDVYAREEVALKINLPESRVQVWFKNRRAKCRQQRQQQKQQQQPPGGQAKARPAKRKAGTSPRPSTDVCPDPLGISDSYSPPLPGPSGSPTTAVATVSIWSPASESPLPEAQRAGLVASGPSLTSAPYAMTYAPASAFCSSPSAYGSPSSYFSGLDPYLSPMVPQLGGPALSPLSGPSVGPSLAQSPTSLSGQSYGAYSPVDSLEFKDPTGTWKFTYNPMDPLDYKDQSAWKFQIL
Sequence of ETV5 (P41161 whole entry): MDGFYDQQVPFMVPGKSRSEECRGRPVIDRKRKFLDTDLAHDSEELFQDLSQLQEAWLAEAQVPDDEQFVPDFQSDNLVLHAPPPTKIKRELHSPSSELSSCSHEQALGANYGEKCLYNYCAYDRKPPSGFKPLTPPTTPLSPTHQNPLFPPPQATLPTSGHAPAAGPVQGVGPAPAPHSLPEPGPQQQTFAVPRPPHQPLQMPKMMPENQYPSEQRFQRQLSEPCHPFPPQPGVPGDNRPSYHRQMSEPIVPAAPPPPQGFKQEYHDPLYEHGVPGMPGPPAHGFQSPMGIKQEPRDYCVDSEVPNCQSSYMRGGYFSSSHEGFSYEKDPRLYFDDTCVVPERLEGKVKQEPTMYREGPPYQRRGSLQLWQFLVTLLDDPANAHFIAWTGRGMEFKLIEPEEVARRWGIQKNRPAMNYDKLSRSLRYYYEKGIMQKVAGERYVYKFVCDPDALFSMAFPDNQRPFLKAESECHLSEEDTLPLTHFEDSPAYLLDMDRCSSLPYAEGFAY
Sequence of ELF4 (Q99607 whole entry): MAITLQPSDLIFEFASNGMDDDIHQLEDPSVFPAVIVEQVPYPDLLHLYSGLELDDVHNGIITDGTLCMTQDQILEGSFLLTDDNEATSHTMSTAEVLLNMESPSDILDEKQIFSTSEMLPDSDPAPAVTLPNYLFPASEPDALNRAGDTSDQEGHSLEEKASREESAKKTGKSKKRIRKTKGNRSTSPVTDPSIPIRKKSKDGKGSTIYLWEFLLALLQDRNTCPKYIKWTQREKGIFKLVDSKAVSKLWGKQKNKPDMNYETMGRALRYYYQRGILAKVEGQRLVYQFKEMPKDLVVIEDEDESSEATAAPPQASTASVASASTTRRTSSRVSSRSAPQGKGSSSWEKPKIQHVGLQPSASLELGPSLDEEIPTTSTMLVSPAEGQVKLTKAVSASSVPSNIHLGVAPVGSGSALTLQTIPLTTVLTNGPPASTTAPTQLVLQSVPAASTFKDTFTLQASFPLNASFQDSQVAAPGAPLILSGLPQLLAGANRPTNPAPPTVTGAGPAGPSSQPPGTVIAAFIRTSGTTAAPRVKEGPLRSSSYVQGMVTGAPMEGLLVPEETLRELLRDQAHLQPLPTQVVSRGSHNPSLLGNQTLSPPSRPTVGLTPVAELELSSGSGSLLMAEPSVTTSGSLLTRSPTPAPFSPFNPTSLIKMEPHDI
Sequence of HSF1 (Q00613 whole entry): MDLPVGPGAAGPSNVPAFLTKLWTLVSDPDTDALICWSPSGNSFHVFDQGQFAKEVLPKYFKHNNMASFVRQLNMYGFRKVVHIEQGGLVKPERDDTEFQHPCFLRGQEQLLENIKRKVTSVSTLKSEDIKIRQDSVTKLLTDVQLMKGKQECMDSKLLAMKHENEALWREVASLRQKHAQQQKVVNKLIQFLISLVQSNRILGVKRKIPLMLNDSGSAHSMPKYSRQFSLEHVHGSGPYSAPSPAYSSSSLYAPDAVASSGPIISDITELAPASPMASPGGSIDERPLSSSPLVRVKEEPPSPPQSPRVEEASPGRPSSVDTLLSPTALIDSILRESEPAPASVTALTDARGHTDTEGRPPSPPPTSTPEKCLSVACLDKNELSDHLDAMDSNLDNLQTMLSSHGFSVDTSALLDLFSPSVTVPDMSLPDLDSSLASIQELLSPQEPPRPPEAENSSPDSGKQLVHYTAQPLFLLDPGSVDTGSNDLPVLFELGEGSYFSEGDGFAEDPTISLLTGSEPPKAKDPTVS
Sequence of ETV1 (P50549 whole entry): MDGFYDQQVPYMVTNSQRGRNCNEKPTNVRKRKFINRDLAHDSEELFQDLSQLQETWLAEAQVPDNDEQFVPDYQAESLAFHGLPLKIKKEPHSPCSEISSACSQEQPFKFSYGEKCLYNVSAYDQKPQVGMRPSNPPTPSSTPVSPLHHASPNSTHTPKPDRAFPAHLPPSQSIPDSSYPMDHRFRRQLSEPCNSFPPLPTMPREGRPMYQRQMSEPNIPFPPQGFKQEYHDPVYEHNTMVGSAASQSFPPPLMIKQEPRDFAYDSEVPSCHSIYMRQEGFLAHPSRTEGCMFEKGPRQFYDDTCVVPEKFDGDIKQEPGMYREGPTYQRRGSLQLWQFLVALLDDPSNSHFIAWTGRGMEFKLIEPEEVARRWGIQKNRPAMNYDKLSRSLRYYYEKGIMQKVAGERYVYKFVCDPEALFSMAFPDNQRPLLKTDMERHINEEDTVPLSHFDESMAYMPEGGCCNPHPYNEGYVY

Row | Sequence | binding signal [1] | binding signal [2] | binding signal [3] | binding signal [4] | binding signal [5] | binding signal [6] | binding signal [7] | binding signal [8] | binding signal [9] | binding signal [10]
1 | TTGCCT | 1.19 fold enrichment (6-mer frequency, TF over GST control) | 1.22 fold enrichment (6-mer frequency, TF over GST control) | 1.13 fold enrichment (6-mer frequency, TF over GST control) | 1.42 fold enrichment (6-mer frequency, TF over GST control) | 1.29 fold enrichment (6-mer frequency, TF over GST control) | 1.2 fold enrichment (6-mer frequency, TF over GST control) | 1.19 fold enrichment (6-mer frequency, TF over GST control) | 1.42 fold enrichment (6-mer frequency, TF over GST control) | 1.16 fold enrichment (6-mer frequency, TF over GST control) | 1.37 fold enrichment (6-mer frequency, TF over GST control)
2 | CCCCCT | 1.18 fold enrichment (6-mer frequency, TF over GST control) | 1.29 fold enrichment (6-mer frequency, TF over GST control) | 1.02 fold enrichment (6-mer frequency, TF over GST control) | 1.31 fold enrichment (6-mer frequency, TF over GST control) | 1.35 fold enrichment (6-mer frequency, TF over GST control) | 1.58 fold enrichment (6-mer frequency, TF over GST control) | 1.17 fold enrichment (6-mer frequency, TF over GST control) | 1.39 fold enrichment (6-mer frequency, TF over GST control) | 1.07 fold enrichment (6-mer frequency, TF over GST control) | 1.2 fold enrichment (6-mer frequency, TF over GST control)
3 | AGCTTC | 1.84 fold enrichment (6-mer frequency, TF over GST control) | 1.85 fold enrichment (6-mer frequency, TF over GST control) | 1.93 fold enrichment (6-mer frequency, TF over GST control) | 1.75 fold enrichment (6-mer frequency, TF over GST control) | 1.67 fold enrichment (6-mer frequency, TF over GST control) | 1.64 fold enrichment (6-mer frequency, TF over GST control) | 1.74 fold enrichment (6-mer frequency, TF over GST control) | 1.58 fold enrichment (6-mer frequency, TF over GST control) | 1.62 fold enrichment (6-mer frequency, TF over GST control) | 1.62 fold enrichment (6-mer frequency, TF over GST control)
4 | ATATGC | 1.11 fold enrichment (6-mer frequency, TF over GST control) | 1.15 fold enrichment (6-mer frequency, TF over GST control) | 1.01 fold enrichment (6-mer frequency, TF over GST control) | 1.4 fold enrichment (6-mer frequency, TF over GST control) | 1.1 fold enrichment (6-mer frequency, TF over GST control) | 1.28 fold enrichment (6-mer frequency, TF over GST control) | 1.06 fold enrichment (6-mer frequency, TF over GST control) | 1.09 fold enrichment (6-mer frequency, TF over GST control) | 1.01 fold enrichment (6-mer frequency, TF over GST control) | 1.11 fold enrichment (6-mer frequency, TF over GST control)
5 | ACCTCT | 1.3 fold enrichment (6-mer frequency, TF over GST control) | 1.31 fold enrichment (6-mer frequency, TF over GST control) | 1.18 fold enrichment (6-mer frequency, TF over GST control) | 1.47 fold enrichment (6-mer frequency, TF over GST control) | 1.33 fold enrichment (6-mer frequency, TF over GST control) | 1.29 fold enrichment (6-mer frequency, TF over GST control) | 1.35 fold enrichment (6-mer frequency, TF over GST control) | 1.51 fold enrichment (6-mer frequency, TF over GST control) | 1.19 fold enrichment (6-mer frequency, TF over GST control) | 1.3 fold enrichment (6-mer frequency, TF over GST control)
6 | CCTTCC | 2.78 fold enrichment (6-mer frequency, TF over GST control) | 2.73 fold enrichment (6-mer frequency, TF over GST control) | 1.81 fold enrichment (6-mer frequency, TF over GST control) | 2.36 fold enrichment (6-mer frequency, TF over GST control) | 2.5 fold enrichment (6-mer frequency, TF over GST control) | 2.19 fold enrichment (6-mer frequency, TF over GST control) | 2.51 fold enrichment (6-mer frequency, TF over GST control) | 2.27 fold enrichment (6-mer frequency, TF over GST control) | 1.26 fold enrichment (6-mer frequency, TF over GST control) | 2.55 fold enrichment (6-mer frequency, TF over GST control)
7 | CAACTT | 1.78 fold enrichment (6-mer frequency, TF over GST control) | 1.58 fold enrichment (6-mer frequency, TF over GST control) | 1.22 fold enrichment (6-mer frequency, TF over GST control) | 1.77 fold enrichment (6-mer frequency, TF over GST control) | 1.57 fold enrichment (6-mer frequency, TF over GST control) | 1.65 fold enrichment (6-mer frequency, TF over GST control) | 1.4 fold enrichment (6-mer frequency, TF over GST control) | 1.61 fold enrichment (6-mer frequency, TF over GST control) | 1.25 fold enrichment (6-mer frequency, TF over GST control) | 1.54 fold enrichment (6-mer frequency, TF over GST control)
8 | AAGTAT | 1.34 fold enrichment (6-mer frequency, TF over GST control) | 1.38 fold enrichment (6-mer frequency, TF over GST control) | 1.38 fold enrichment (6-mer frequency, TF over GST control) | 1.49 fold enrichment (6-mer frequency, TF over GST control) | 1.4 fold enrichment (6-mer frequency, TF over GST control) | 1.31 fold enrichment (6-mer frequency, TF over GST control) | 1.42 fold enrichment (6-mer frequency, TF over GST control) | 1.35 fold enrichment (6-mer frequency, TF over GST control) | 1.57 fold enrichment (6-mer frequency, TF over GST control) | 1.44 fold enrichment (6-mer frequency, TF over GST control)

— PMC7862700, “An all-to-all approach to the identification of sequence-specific readers for epigenetic DNA modifications on cytosine”
